# Records with an inconclusive call do not appear. Calls of active or inactive are those of the source. The call rests on the fitted dose curve; in most records, active means well fitted inhibition curve with a large enough effect in the signal ratio, with a control signal flat (not every such curve was filed as active); inconclusive means small, poorly fitted or top-dose-only effect, or effect the other way, or a change in a side signal; inactive means flat fitted curve, though single readings scatter; the % refers to the signal ratio.
# Experiment: qHTS Assay for Identification of Small Molecule Antagonists for NFkB Signaling Pathway (AID 895)
# Conditions: NFkB beta-lactamase reporter cells, FRET ratio 460/530; series mostly up to 38.3 µM; activity change, negative = inhibition: at the top concentration
# Protocol: NIH Molecular Libraries Screening Centers Network [MLSCN]
# NIH Chemical Genomics Center [NCGC]
# The TNF alpha/NFkB signaling pathway was assayed in NFkB-bla cells (Invitrogen), a ME-180 cervical carcinoma line containing a stably integrated beta-lactamase reporter gene controlled by a NFkB response element. […] The assay was screened at the EC50 of TNF alpha activation to identify inhibitors of TNF alpha/NFkB signaling.
# NCGC Assay Protocol Summary:
# Cells were trypsinized, washed in assay medium (AM, OPTI MEM with 0.5% fetal bovine serum, 0.1 mM nonessential amino acids, 1 mM sodium pyruvate, 10mM HEPES pH 7.3, 100U/ml penicillin, and 100 ug/ml streptomycin) and plated at 1000 cells/5 uL/well into black clear-bottom 1536 well plates. After an overnight incubation at 37 C and 5% CO2, 23 nL of compound were delivered by a pin tool, 1 uL of TNF alpha (10 pM final concentration in AM) was added and plates were incubated at 37 C for 5 hrs. One uL of LiveBLAzerTM detector mix (Invitrogen) was added, the plates incubated at room temperature for 2 hrs, and fluorescence intensity at 460 and 530 nm emission was measured at 405 nm excitation by an Envision (Perkin Elmer).
# On the % scale 0 is the no-effect control and ±100 the full control effect; potency means the concentration at half of the fitted maximal effect.
Compound,"activity change, negative = inhibition",Potency
COc1ccc2[nH]cc(CCN(C)C)c2c1,2.46% (inactive),
Brc1c(Br)c(Br)c2n[nH]nc2c1Br,,5.01 µM (active)
NC[C@H](CP(=O)(O)O)c1ccc(Cl)cc1,-2.95% (inactive),
CP(=O)(O)CCCN,"-17.7% [at 38.3 µM, stimulated with 10 pM TNF alpha] (inactive)",
COC(=O)c1cc2c(cn1)[nH]c1ccccc12,-3.38% (inactive),
N[C@H](CCP(=O)(O)O)C(=O)O,-28.3% (inactive),
COc1ccc(-n2nc(C(F)(F)F)cc2-c2ccc(Cl)cc2)cc1,-13.4% (inactive),
N#CC(C#N)=Cc1ccc([N+](=O)[O-])c(O)c1,9% (inactive),
Cc1o[nH]c(=O)c1C[C@H](N)C(=O)O,"-12.6% [at 38.3 µM, stimulated with 10 pM TNF alpha] (inactive)",
COC(=O)N1CCN(C(=O)Cc2ccc(Cl)c(Cl)c2)[C@H](CN2CCCC2)C1,-1.73% (inactive),
C/C(O)=C(/C#N)C(=O)Nc1cc(Br)ccc1Br,"-9.42% [at 38.3 µM, stimulated with 10 pM TNF alpha] (inactive)",
C=CCN1CCC2(C)c3cc(O)ccc3C[C@H]1[C@H]2C,-5.25% (inactive),
CN1CCN(c2ccc3ccccc3n2)CC1,"-16.5% [at 38.3 µM, stimulated with 10 pM TNF alpha] (inactive)",
Oc1ccc2c3c1O[C@H]1c4[nH]c5ccccc5c4C[C@]4(O)[C@H](C2)N(CC2CC2)CC[C@@]314,-6.01% (inactive),
C[C@H](N)Cc1c[nH]c2ccc(OCc3cccs3)cc12,-15% (inactive),
C=C(C)[C@H]1CN[C@H](C(=O)O)[C@@H]1CC(=O)O,"-9.61% [at 38.3 µM, stimulated with 10 pM TNF alpha] (inactive)",
C=CCN1CC[C@@]23c4c5ccc(O)c4O[C@H]2/C(=N\N=C2/CC[C@@]4(O)[C@H]6Cc7ccc(O)c8c7[C@@]4(CCN6CC=C)[C@@H]2O8)CC[C@]3(O)[C@@H]1C5,8.51% (inactive),
CN1CC[C@@]23CCCC[C@@H]2[C@@H]1Cc1ccc(O)cc13,-2.21% (inactive),
